The results in this text go back to PubChem BioAssay (NCATS).

Active and inactive are the calls of the source. No rule for the calls is given here. Where only a bound is given, the exact number is not on record here.
Potency is read from the fitted curve at half-maximal effect.

For this assay, the system named is HIV-1 nucleocapsid protein NCp7 (binding to TG oligonucleotide). Description: HIV Nucleocapsid (AID 346).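 Also: potency is for inhibitors that block NC binding and lower polarization.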 Particulars: HIV-1 NC / fluorescein-TGTGTGTG probe, fluorescence polarization. Summed up: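 Inhibition of nucleocapsid binding to single-stranded 5'-TGTGTGTG probe (10 nM) was measured by fluorescence polarization after 1 hr at room temperature with 100 nM protein under high-salt, zinc-containing, reducing conditions.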
(In general: Polarisation of emitted light reports the rotation of a fluorescent probe.)
For `CN(Cc1ccco1)c1ncncc1-c1ccccc1Cl`, the Potency was > 20 µM (inactive).
`O=C(Nc1cccc(F)c1)N1CCC2(CCNCC2)CC1`: the Potency is > 20 µM (inactive).
The result for `CN1CCN(c2ncnc3ccc(-c4cccc(C#N)c4)cc23)CC1` reads > 20 µM (inactive).
As for `COc1ccc(CNc2nc(-c3ccc4c(c3)OCO4)nc3ccccc23)c(OC)c1`, the Potency is > 20 µM (inactive).
Then `O=C(Nc1cccc(F)c1)N1CCCC2(CCN(S(=O)(=O)c3ccccc3)CC2)C1`, with > 20 µM (inactive); and `O=c1c(-c2ccc(F)cc2)nc2cnc(Nc3ccccc3)nc2n1Cc1cccs1`, with > 4 µM (inactive); and `O=C(c1ccco1)N1CCC2(CC1)CCN(c1ccccn1)CC2`, with > 20 µM (inactive).
Then `O=c1cnc2cnc(OCc3ccccc3)nc2n1Cc1ccc(F)cc1`, with > 20 µM (inactive).
Then `COCCn1c(=O)c(CCc2ccccc2)nc2cnc(N3CCNCC3)nc21`, with > 20 µM (inactive).
On to `Clc1ccccc1-c1ccc2ncnc(N3CCNCC3)c2c1`, for which the Potency is > 20 µM (inactive).
With `Cc1noc(C)c1-c1cc(N2CCNCC2)ncn1`, the Potency is > 20 µM (inactive).
Take `CN(C)c1ncc2ncc(=O)n(C[C@H]3CCCO3)c2n1`: the Potency was > 20 µM (inactive).
In the case of `COCCn1c(=O)c(CCc2ccccc2)nc2cnc(Oc3cccc(Cl)c3)nc21`, the Potency is > 20 µM (inactive).
For `O=c1c(CCc2ccccc2)nc2cnc(N3CCOCC3)nc2n1Cc1cccs1`, the Potency was > 20 µM (inactive).
For `COc1ccc(-n2c(=O)c(-c3ccccc3)nc3cnc(N4CCOCC4)nc32)cc1`, the Potency is > 20 µM (inactive).
The result for `O=C(Nc1ccccc1)N1CCCC2(CCN(C(=O)c3ccco3)CC2)C1` reads > 20 µM (inactive); that for `c1cncc(-c2nc(-n3ccnc3)c3ccccc3n2)c1`, > 20 µM (inactive).
Consider `COc1ccccc1-c1nccc(Nc2ccc(F)cc2)n1`, for which the Potency was > 20 µM (inactive).
As for `c1ccc(CNc2ccnc(-c3ccoc3)n2)cc1`, the Potency was > 20 µM (inactive).
`CN1CCN(c2ncc3nc(-c4cccs4)c(=O)n(Cc4ccc(F)cc4)c3n2)CC1`: the Potency was > 4 µM (inactive).
In the case of `CC(=O)NCCNc1ncnc2ccc(-c3c(C)noc3C)cc12`, the Potency was > 20 µM (inactive).
As for `O=S(=O)(c1ccccc1)N1CCC[C@@]2(CCN(c3cccc(-c4ccccc4)c3)C2)C1`, the Potency was > 20 µM (inactive).
With `CCNc1ncc2nc(-c3cn(C)c4ccccc34)c(=O)n(Cc3cccs3)c2n1`, the Potency is > 20 µM (inactive).
Then `Cc1ccccc1-c1nccc(NCc2cccs2)n1`, with > 20 µM (inactive).
As to `COc1ccccc1CN1CCC2(CC1)CCN(C(=O)c1ccco1)CC2`, the Potency is > 20 µM (inactive).
Then `N#Cc1cccc(NC(=O)N2CCCC3(CCN(S(=O)(=O)c4ccccc4)CC3)C2)c1`, with > 20 µM (inactive); and `CC(=O)N1CCC2(CCCN(Cc3ccccc3)C2)CC1`, with > 20 µM (inactive); and `COc1ccccc1CNc1cc(-c2ccccc2OC)ncn1`, with > 20 µM (inactive).
`COCCn1c(=O)cnc2cnc(N3CCOCC3)nc21`: the Potency is > 20 µM (inactive).
For `CNc1ncnc2ccc(-c3cccc(OC)c3)cc12`, the Potency was > 20 µM (inactive).
For the compound `FC(F)(F)c1cc(CN2CC3(CCNCC3)C2)cc(C(F)(F)F)c1`, the Potency was > 20 µM (inactive).
As for `CN(Cc1ccco1)c1ncnc2ccc(-c3ccc4c(c3)OCO4)cc12`, the Potency was > 20 µM (inactive).
Turning to `O=C(c1ccncc1)N1CCC2(CC1)CCN(C(c1ccccc1)c1ccccc1)CC2`, the Potency is > 20 µM (inactive).
Then `CC(=O)N1CCC[C@@]2(CCN(Cc3ccc(C#N)cc3)C2)C1`, with > 20 µM (inactive); and `COc1ccc(CNc2ncnc3ccc(-c4cccc(C#N)c4)cc23)c(OC)c1`, with > 20 µM (inactive).
As to `COc1ccc(C(=O)N2CCC[C@@]3(CCN(Cc4ccccc4)C3)C2)cc1`, the Potency was > 20 µM (inactive).
Regarding `COc1ccc(C(=O)N2CCC3(CCN(C(=O)Nc4ccccc4)CC3)CC2)cc1`, the Potency was > 20 µM (inactive).
As for `O=C(c1ccncc1)N1CCC2(CC1)CCN(c1ccncc1)CC2`, the Potency is > 20 µM (inactive).
The result for `COc1ncc2nc(-c3ccccc3)c(=O)n(C)c2n1` reads > 20 µM (inactive).
Then `O=c1c(-c2ccc(F)cc2)nc2cnc(N3CCNCC3)nc2n1Cc1ccc(F)cc1`, with > 20 µM (inactive).
